Experimental data reported in the supplement of paper PMC10849652.
About 7,900 targets were measured; listed, in parts, are those with a hit and a random draw of the rest. About 0.6% of all pairs of compound and target were hits.

Key:
Test in all cases: log2 fold change, soluble protein after heating vs DMSO (PISA); higher = thermal stabilisation; K562 cells, 10 uM, 30 min; active = over 0.2 and 3.5 SD of the protein, either way, in both replicates (recomputed)
[1] = compound: CC1=C(C=C(C=C1)NC(=O)C2=CC(=CC=C2)C(C)(C)C#N)NC3=CC4=C(C=C3)N=CN(C4=O)C
How it was run: (§1)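 Soluble protein was defined as the supernatant after 21,000xg for 90 min. It came from K562 cells at 2×10^6 cells/mL given 10 μM compound for 30 min, heated in aliquots for 3 min across 48°C-58°C, pooled, and extracted in PBS with 0.5% NP-40 at 4°C, and was quantified by TMTpro 16plex LC-MS/MS with equalised channel sums. Thermal stability against control samples, from duplicates, is reported as log2 fold change.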

[2] = compound: CC1=C(C=C(C=C1)NC(=O)C2=CC(=CC=C2)N(C)C)NC(=O)C3=CC=C(C=C3)O
How it was run: as §1

[3] = compound: CC1=CC=C(C=C1)SC2=C3C=C(SC3=CN=C2)C(=O)N
How it was run: as §1

[4] = compound: CC1=NC(=CC=C1)C2=C(N=C(N2)C(C)(C)C)C3=CC4=NC=CN=C4C=C3
How it was run: as §1

Nexturastat A = compound: CCCCN(Cc1ccc(C(=O)NO)cc1)C(=O)Nc1ccccc1 [Nexturastat A]
How it was run: as §1

vemurafenib = compound: CCCS(=O)(=O)Nc1ccc(F)c(C(=O)c2c[nH]c3ncc(-c4ccc(Cl)cc4)cc23)c1F [vemurafenib]
How it was run: as §1

[5] = compound: CCCS(=O)(=O)Nc1ccc(F)c(C(=O)c2c[nH]c3ncc(Cl)cc23)c1F
How it was run: as §1

[6] = compound: CCCc1cc(C)[nH]c(=O)c1CNC(=O)c1cc(-c2ccnc(N3CCN(C)CC3)c2)cc2c1cnn2C(C)C
How it was run: as §1

givinostat = compound: CCN(CC)Cc1ccc2cc(COC(=O)Nc3ccc(C(=O)NO)cc3)ccc2c1 [givinostat]
How it was run: as §1

barasertib = compound: CCN(CCCOc1ccc2c(Nc3cc(CC(=O)Nc4cccc(F)c4)[nH]n3)ncnc2c1)CCOP(=O)(O)O [barasertib]
How it was run: as §1

[7] = compound: CC[C@@H]1C(=O)N(C)c2cnc(Nc3ccc(C(=O)NC4CCN(C)CC4)cc3OC)nc2N1C1CCCC1
How it was run: as §1

volasertib = compound: CC[C@@H]1C(=O)N(C)c2cnc(Nc3ccc(C(=O)N[C@H]4CC[C@H](N5CCN(CC6CC6)CC5)CC4)cc3OC)nc2N1C(C)C [volasertib]
How it was run: as §1

[8] = compound: CC[C@H](C)N1C=C(C2=C(C=C(C=C21)C3=CN=C(C=C3)N4CCNCC4)C(=O)NCC5=C(C=C(NC5=O)C)C)C
How it was run: as §1

epoxomicin = compound: CC[C@H](C)[C@@H](C(=O)N[C@@H]([C@@H](C)O)C(=O)N[C@@H](CC(C)C)C(=O)[C@]1(CO1)C)NC(=O)[C@H]([C@@H](C)CC)N(C)C(=O)C [epoxomicin]
How it was run: as §1

[9] = compound: CCn1c(C(=O)N(C2CC2)C2CC2)cc2c3c(ncn3C)c(Nc3cc(C)n(C)n3)nc21
How it was run: as §1

[10] = compound: CCn1cc(-c2ccnc3[nH]c(-c4cccc(CN(C)C)c4)cc23)c(-c2ccc(NC(=O)N(C)C)cc2)n1
How it was run: as §1

[11] = compound: CN(C)CC(=O)Nc1ccc2[nH]c(=O)c3ccccc3c2c1
How it was run: as §1

rosiglitazone = compound: CN(CCOC1=CC=C(C=C1)C[C@H]2C(=O)NC(=O)S2)C3=CC=CC=N3 (racemic) [rosiglitazone]
How it was run: as §1

[12] = compound: CN1C2=C(C3=C1C(=O)N(N=C3)CC4=CC(=CC=C4)N)SC(=C2)S(=O)C
How it was run: as §1

[13] = compound: CN1CCC(CNc2ccc3ncc(-c4cccc(OC(F)(F)F)c4)n3n2)CC1
How it was run: as §1

Measured: log2 fold change

MAP2K3 isoform 3 (UniProt P46734)
Sequence of UniProt P46734 (P46734 whole entry, looked up): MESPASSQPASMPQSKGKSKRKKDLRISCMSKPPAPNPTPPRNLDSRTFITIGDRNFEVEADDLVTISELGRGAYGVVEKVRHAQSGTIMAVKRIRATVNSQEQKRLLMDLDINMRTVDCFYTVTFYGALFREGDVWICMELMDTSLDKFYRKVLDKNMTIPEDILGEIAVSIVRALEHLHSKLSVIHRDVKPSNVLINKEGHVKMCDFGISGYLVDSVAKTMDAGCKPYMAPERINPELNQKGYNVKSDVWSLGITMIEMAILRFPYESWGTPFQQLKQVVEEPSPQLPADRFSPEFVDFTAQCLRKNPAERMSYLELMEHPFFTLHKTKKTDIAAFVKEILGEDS
inactive: [1] -0.071 | [2] -0.074 | [3] -0.051 | [4] -0.08 | Nexturastat A 0.103 | vemurafenib -0.031 | [5] -0.008 | [6] 0.021 | givinostat 0.002 | barasertib 0.042 | [7] -0.041 | volasertib -0.17 | [8] 0.09 | epoxomicin -0.035 | [9] -0.017 | [10] 0.039 | [11] 0.038 | rosiglitazone 0.018 | [12] -0.054 | [13] -0.121

KIAA1324L (UniProt A8MWY0)
Sequence of UniProt A8MWY0 (A8MWY0 whole entry, looked up): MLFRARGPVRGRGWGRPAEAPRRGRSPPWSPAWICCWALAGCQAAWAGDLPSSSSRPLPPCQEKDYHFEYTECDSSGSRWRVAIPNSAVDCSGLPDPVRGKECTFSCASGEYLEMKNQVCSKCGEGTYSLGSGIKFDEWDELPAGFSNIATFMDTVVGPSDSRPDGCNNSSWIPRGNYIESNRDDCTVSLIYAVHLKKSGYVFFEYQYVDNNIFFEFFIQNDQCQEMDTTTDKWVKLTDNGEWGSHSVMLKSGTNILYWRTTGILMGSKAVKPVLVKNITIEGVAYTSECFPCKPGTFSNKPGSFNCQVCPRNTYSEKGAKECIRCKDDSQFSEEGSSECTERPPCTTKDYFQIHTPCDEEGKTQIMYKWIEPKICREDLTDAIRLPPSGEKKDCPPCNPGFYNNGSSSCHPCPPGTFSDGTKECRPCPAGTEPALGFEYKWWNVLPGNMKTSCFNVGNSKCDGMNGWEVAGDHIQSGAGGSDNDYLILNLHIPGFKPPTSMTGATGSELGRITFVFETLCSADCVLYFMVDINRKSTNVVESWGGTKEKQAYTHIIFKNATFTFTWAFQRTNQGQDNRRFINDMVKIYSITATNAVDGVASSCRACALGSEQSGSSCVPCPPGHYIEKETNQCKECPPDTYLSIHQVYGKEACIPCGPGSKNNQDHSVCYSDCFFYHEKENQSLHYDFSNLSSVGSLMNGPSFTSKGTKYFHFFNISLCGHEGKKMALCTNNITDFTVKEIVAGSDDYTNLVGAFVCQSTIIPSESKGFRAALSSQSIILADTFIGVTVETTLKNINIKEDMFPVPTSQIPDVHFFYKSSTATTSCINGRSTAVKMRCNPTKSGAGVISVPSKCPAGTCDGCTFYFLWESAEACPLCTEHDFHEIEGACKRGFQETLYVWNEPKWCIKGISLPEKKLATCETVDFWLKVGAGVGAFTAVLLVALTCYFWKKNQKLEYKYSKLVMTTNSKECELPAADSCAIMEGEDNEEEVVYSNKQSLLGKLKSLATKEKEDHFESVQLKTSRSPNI
active: [7] -0.312 | volasertib -0.293
inactive: [1] -0.065 | [2] -0.022 | [3] 0.028 | [4] 0.002 | Nexturastat A 0.045 | vemurafenib 0.002 | [5] -0.048 | [6] 0.05 | givinostat 0.032 | barasertib 0.002 | [8] -0.012 | epoxomicin 0.015 | [9] 0.011 | [10] -0.019 | [11] 0.091 | rosiglitazone 0.111 | [12] -0.112 | [13] -0.14

MGST1 (UniProt P10620)
Sequence of UniProt P10620 (P10620 whole entry, looked up): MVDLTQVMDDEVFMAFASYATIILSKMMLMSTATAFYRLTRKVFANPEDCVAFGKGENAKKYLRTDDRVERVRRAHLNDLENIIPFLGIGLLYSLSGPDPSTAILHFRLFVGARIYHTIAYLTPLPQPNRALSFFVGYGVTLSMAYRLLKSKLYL
inactive: [1] 0.062 | [2] 0.044 | [3] -0.017 | [4] 0.017 | Nexturastat A -0.07 | vemurafenib 0.067 | [5] -0.007 | [6] -0.093 | givinostat -0.027 | barasertib -0.035 | [7] 0.037 | volasertib 0.039 | [8] -0.043 | epoxomicin 0.003 | [9] -0.025 | [10] -0.158 | [11] 0.012 | rosiglitazone -0.037 | [12] -0.079 | [13] 0.086

LPIN1 isoform 7 (UniProt Q14693)
Sequence of UniProt Q14693 (Q14693 whole entry, looked up): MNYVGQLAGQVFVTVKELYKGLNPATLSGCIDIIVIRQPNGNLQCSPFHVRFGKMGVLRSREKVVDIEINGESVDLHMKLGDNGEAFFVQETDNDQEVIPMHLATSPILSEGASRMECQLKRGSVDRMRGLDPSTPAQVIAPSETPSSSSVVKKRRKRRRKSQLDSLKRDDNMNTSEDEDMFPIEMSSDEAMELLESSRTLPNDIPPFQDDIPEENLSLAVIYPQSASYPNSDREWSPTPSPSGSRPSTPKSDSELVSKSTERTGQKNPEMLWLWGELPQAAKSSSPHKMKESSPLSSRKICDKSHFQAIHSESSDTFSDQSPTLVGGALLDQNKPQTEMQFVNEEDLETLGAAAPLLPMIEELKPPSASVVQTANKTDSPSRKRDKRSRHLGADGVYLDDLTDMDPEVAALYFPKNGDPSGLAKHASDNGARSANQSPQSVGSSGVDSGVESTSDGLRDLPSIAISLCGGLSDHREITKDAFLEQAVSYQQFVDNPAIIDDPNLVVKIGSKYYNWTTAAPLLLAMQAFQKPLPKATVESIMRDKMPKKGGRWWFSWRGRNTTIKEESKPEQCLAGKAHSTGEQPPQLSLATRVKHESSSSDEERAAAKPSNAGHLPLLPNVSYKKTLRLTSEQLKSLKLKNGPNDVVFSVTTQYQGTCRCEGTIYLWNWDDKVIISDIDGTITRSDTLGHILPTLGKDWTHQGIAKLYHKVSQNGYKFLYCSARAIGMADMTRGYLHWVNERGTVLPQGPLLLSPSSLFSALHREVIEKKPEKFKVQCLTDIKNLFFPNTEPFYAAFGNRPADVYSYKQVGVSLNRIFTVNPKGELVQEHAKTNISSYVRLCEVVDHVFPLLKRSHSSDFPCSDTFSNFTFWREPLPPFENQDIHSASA
inactive: [1] -0.022 | [2] 0.018 | [3] -0.022 | [4] -0.026 | Nexturastat A -0.023 | vemurafenib -0.004 | [5] 0.015 | [6] 0.029 | givinostat 0.012 | barasertib 0.023 | [7] 0.06 | volasertib -0.002 | [8] 0.063 | epoxomicin 0.098 | [9] 0.011 | [10] -0.045 | [11] 0.012 | rosiglitazone 0.055 | [12] 0.008 | [13] -0.016

MAP3K4 isoform 2 (UniProt Q9Y6R4)
inactive: [1] -0.012 | [2] 0.026 | [3] -0.018 | [4] -0.003 | Nexturastat A 0.008 | vemurafenib -0.033 | [5] -0.001 | [6] -0.012 | givinostat -0.015 | barasertib 0.02 | [7] 0.141 | [8] -0.013 | epoxomicin 0.007 | [9] 0 | [11] 0.013 | rosiglitazone 0.018 | [12] -0.018 | [13] 0.024
active: volasertib 0.398 | [10] -0.519

KPNA6 (UniProt O60684)
inactive: [1] -0.06 | [2] -0.02 | [3] -0.014 | [4] -0.063 | Nexturastat A 0.156 | vemurafenib -0.09 | [5] 0.078 | [6] 0.068 | givinostat 0.018 | barasertib 0.047 | [7] -0.225 | [8] 0.04 | epoxomicin 0.021 | [9] -0.098 | [10] 0.043 | [11] 0.063 | rosiglitazone 0.062 | [12] 0.227 | [13] -0.184
active: volasertib -0.699

LIMD1 (UniProt Q9UGP4)
Sequence of UniProt Q9UGP4 (Q9UGP4 whole entry, looked up): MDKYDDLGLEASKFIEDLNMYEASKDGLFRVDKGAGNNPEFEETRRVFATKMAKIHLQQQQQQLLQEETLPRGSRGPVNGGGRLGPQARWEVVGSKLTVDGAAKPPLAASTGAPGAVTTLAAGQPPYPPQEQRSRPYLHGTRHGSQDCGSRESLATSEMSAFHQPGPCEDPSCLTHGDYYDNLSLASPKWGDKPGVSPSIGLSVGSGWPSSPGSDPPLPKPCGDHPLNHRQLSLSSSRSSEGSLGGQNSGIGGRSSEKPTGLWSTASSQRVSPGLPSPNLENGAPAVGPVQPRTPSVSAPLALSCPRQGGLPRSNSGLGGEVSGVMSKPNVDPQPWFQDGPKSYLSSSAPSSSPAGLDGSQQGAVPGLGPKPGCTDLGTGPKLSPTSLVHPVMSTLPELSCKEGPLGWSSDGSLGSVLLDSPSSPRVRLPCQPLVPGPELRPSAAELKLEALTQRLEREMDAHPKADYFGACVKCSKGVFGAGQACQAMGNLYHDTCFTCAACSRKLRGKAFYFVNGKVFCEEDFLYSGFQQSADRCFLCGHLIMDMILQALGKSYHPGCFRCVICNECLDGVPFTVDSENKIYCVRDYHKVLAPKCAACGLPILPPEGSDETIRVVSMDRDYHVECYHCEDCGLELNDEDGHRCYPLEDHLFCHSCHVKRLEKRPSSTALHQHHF
active: volasertib -0.245
inactive: [1] 0 | [2] 0.009 | [3] 0.037 | [4] -0.012 | Nexturastat A -0.022 | vemurafenib 0.024 | [5] 0.084 | [6] 0.019 | givinostat 0.02 | barasertib -0.017 | [7] -0.055 | [8] 0.042 | epoxomicin -0.018 | [9] 0.026 | [10] 0.002 | [11] 0.015 | rosiglitazone 0.064 | [12] -0.028 | [13] -0.043

IRF2BPL (UniProt Q9H1B7)
Sequence of UniProt Q9H1B7 (Q9H1B7 whole entry, looked up): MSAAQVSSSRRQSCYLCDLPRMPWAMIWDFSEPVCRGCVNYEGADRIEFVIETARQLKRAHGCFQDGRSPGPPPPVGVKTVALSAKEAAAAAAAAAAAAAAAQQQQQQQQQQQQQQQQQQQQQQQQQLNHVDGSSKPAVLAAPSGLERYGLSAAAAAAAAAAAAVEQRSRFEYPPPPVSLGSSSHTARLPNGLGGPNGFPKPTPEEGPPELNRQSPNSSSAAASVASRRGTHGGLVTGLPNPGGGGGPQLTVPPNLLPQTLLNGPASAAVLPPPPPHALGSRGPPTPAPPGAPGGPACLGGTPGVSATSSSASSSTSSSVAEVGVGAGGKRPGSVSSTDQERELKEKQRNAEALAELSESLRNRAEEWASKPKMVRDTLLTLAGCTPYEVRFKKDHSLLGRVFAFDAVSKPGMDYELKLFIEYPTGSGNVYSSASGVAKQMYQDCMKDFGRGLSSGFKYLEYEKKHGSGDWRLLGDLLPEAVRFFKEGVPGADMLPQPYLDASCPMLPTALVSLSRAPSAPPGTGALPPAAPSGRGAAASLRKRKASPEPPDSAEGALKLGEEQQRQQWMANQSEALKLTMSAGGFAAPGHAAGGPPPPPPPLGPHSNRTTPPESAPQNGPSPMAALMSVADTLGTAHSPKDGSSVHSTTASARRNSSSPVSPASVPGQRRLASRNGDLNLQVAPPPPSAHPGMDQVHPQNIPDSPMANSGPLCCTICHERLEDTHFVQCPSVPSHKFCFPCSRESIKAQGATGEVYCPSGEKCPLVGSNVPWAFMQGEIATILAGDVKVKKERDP
inactive: [1] 0.013 | [2] -0.006 | [3] 0.015 | [4] 0.068 | Nexturastat A 0.038 | vemurafenib 0.014 | [5] 0.049 | [6] 0.008 | givinostat 0.05 | barasertib -0.044 | [7] 0.01 | volasertib -0.043 | [8] -0.012 | epoxomicin 0.108 | [9] -0.042 | [10] -0.023 | [11] 0.036 | rosiglitazone 0.067 | [12] -0.068 | [13] -0.018
